# Inconclusive results are not listed. Values without a mark were called inactive. Calls follow the shape of the dose curve; as a rule, active = well fitted inhibition curve with a large enough effect in the signal ratio in the repeat runs (not every such curve was filed as active); inconclusive = weak or mixed curves, or effect the other way; inactive = flat fitted curve, though single readings scatter; the % refers to the signal ratio.
# Assay: cAMP Responsive Elements (CRE) small molecule antagonists, cell-based qHTS assay (AID 1963591)
# Settings: CRE-bla HEK293T, beta-lactamase FRET ratio; series mostly up to 92.4 µM; activity change, negative = inhibition: at the top concentration
# In short: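 Beta-lactamase reporter read by FRET substrate (LiveBLAzer B/G) after 2 h at room temperature. CRE-bla HEK293T cells had received compound plus 0.25 uM (final) NKH477 for 3 h at 37 °C.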
# % is scaled to controls: 0 for no effect and ±100 for the full control effect.
row,Structure (SMILES),"activity change, negative = inhibition"
1,Nc1ccccc1Nc1ccccc1,-54.3%
2,CC(=O)c1ccc2c(c1)Cc1ccccc1-2,17.9%
3,CCCCOc1ccc(CC(=O)NO)cc1,-21.3% [at 42.4 µM]
4,O=C(O)c1cccnc1Nc1cccc(C(F)(F)F)c1,-3.56% [at 42.4 µM]
5,CC(=O)CCC1=C(C)CCCC1(C)C,-0.271%
6,CCN1CCN(C(=O)N[C@@H](C(=O)N[C@@H]2C(=O)N3[C@@H]2SC(C)(C)[C@H]3C(=O)O)c2ccccc2)C(=O)C1=O,3.13% [at 42.4 µM]
7,CCCCCC(C)O (stereo not given),4.97%
8,CC(C)(C)C(O)/C=C/c1ccc2c(c1)OCO2 (stereo not given),9.82% [at 42.4 µM]
9,C=C(C)C(=O)OCc1ccccc1,-0.829%
10,O=C(Cl)c1cccc([N+](=O)[O-])c1,14.3%
11,CN1CC(=O)N2[C@H](c3ccc4c(c3)OCO4)c3[nH]c4ccccc4c3C[C@@H]2C1=O,7.54% [at 42.4 µM]
12,COc1ccnc(CS(=O)c2nc3ccc(OC(F)F)cc3[nH]2)c1OC (stereo not given),0.917% [at 42.4 µM]
13,Cc1ccc(OC(=O)CC(C)C)cc1,-6.6%
14,Nc1ccn([C@@H]2O[C@H](CO)[C@@H](O)[C@@H]2O)c(=O)n1,-5.12%
15,CN1C(C(=O)Nc2ccccn2)=C(O)c2sccc2S1(=O)=O,1.78% [at 42.4 µM]
16,O=C(O)CO,-3.89%
17,CCNC(=O)NCc1cccc(Cl)c1,-13.6% [at 42.4 µM]
18,O=C1CCCCCO1,-5.11%
19,COc1nc(C)nc(Cl)c1NC1=NCCN1,-5.22% [at 42.4 µM]
20,CO/N=C(/C(=O)N[C@@H]1C(=O)N2C(C(=O)[O-])=C(C[n+]3ccn4ncccc43)CS[C@H]12)c1nsc(N)n1,3.51% [at 42.4 µM]
21,N#Cc1ccccc1O,-6.63%
22,O=C1NCC2(CCN(CCc3ccccc3)CC2)O1,-8.6% [at 42.4 µM]
23,CN(C)C(=O)Nc1ccccc1,-0.126%
24,Nc1ccc(Oc2ccc(N)c(N)c2)cc1,-13%
25,CC(C)COC(=O)CCCCC(=O)OCC(C)C,0.889%

# Reference: PubChem BioAssay (Tox21)
